Source: article PMC7862700, “An all-to-all approach to the identification of sequence-specific readers for epigenetic DNA modifications on cytosine”

Legend:
Experiment in all cases: DAPPL (digital affinity profiling via proximity ligation, sequencing); 10 mM Tris-HCl pH 7.5, 50 mM NaCl, 1 mM DTT, 4% glycerol, room temperature, 30 min; GST-TFs on glutathione beads, 16-mer random dsDNA library, 0.1% formaldehyde crosslink after washing; high values mean tight binding
Settings in all cases: protein: recombinant; tags: N-terminal GST; dsDNA, one strand shown
[1] = molecular target: ETV1 (Homo sapiens, UniProt P50549 1-477)
Chain of ETV1 (P50549 whole entry, the tested form may be a part): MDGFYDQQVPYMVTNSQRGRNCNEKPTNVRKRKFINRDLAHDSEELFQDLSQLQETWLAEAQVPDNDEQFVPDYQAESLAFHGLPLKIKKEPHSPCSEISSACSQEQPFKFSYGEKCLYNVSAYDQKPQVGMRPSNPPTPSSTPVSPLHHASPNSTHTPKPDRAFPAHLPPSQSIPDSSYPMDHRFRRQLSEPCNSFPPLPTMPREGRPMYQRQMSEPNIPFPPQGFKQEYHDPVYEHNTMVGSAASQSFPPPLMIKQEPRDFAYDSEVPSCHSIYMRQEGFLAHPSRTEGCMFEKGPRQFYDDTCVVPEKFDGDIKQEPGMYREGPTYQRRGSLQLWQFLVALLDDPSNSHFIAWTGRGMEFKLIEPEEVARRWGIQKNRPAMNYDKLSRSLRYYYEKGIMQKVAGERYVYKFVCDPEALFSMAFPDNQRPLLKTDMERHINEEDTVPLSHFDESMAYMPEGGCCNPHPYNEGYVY
Outline: (§1)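 Human transcription factors were made in yeast as GST fusions, captured on glutathione beads and barcoded with DNA. With a tag-only sample included, the pool was incubated with 200 nmole of a random double-stranded 16-mer DNA library in Tris/NaCl/DTT/glycerol buffer at room temperature for 30 min, then crosslinked with 0.1% formaldehyde after washing, ligated by proximity, amplified and sequenced. For binding signal, each hexamer's read frequency for a factor is divided by its frequency for the tag-only sample.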

[2] = molecular target: T1, ERF (Homo sapiens, UniProt P50548 1-548)
T1 sequence: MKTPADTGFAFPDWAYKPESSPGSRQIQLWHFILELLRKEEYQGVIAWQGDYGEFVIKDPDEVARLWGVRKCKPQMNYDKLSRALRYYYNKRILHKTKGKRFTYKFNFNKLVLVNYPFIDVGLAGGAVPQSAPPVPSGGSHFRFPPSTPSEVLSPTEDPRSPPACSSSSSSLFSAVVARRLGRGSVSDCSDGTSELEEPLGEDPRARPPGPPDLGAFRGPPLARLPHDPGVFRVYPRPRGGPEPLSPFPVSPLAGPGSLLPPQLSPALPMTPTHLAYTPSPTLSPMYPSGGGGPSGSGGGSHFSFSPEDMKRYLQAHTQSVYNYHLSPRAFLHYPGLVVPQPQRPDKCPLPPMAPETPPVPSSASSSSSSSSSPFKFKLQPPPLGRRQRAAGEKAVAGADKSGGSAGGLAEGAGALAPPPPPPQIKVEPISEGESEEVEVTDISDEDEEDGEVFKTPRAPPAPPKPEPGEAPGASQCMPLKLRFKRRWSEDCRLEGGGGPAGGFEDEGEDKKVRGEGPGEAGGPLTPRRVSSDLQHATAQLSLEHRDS
Outline: as §1

[3] = molecular target: T2, ETV3L (Homo sapiens, UniProt Q6ZN32 1-361)
T2 sequence: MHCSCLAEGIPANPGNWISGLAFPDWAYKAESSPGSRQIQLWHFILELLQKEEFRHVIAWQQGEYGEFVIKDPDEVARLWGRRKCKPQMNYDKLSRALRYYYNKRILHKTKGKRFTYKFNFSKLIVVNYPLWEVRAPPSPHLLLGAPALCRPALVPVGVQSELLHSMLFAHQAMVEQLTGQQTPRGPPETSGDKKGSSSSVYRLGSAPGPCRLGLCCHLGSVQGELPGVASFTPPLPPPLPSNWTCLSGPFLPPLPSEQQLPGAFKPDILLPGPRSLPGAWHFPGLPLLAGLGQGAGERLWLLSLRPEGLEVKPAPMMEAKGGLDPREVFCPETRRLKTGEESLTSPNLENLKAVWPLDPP
Outline: as §1

[4] = molecular target: T3, ETS2 (Homo sapiens, UniProt P15036 1-469)
T3 sequence: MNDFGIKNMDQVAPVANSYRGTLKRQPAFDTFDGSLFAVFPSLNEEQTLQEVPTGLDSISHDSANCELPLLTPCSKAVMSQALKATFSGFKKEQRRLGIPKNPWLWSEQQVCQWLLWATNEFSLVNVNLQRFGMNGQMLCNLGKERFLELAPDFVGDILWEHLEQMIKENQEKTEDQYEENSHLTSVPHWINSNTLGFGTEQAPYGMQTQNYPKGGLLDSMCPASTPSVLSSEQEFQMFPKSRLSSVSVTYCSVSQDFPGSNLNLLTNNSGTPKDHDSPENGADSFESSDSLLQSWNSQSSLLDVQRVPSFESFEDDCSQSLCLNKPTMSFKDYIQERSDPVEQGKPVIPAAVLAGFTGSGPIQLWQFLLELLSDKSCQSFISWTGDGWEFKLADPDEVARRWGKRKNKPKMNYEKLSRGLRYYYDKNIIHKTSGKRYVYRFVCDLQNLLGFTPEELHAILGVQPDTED
Outline: as §1

[5] = molecular target: T4, SPDEF (Homo sapiens, UniProt O95238 1-335)
T4 sequence: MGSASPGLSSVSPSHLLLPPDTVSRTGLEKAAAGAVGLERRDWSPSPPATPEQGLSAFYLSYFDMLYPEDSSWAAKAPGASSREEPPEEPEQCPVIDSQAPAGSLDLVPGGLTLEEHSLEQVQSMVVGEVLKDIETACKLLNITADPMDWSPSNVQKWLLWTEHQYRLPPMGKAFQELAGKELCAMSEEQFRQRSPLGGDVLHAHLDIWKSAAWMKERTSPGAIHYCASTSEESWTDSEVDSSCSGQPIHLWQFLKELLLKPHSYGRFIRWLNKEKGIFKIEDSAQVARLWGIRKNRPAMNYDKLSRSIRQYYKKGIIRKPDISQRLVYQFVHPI
Outline: as §1

[6] = molecular target: T5, ETV7 (Homo sapiens, UniProt Q9Y603 1-341)
T5 sequence: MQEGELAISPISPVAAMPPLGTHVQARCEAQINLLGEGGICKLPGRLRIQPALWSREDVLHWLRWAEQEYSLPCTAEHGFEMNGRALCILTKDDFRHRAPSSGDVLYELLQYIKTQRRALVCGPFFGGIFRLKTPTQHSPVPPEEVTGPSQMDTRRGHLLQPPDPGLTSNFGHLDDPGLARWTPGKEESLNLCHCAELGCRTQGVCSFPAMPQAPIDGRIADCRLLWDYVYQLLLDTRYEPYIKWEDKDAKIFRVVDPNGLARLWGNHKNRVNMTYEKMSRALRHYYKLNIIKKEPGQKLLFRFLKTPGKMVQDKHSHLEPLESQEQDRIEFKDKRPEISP
Outline: as §1

[7] = molecular target: T6, ELF5 (Homo sapiens, UniProt Q9UKW6-2 1-255)
T6 sequence: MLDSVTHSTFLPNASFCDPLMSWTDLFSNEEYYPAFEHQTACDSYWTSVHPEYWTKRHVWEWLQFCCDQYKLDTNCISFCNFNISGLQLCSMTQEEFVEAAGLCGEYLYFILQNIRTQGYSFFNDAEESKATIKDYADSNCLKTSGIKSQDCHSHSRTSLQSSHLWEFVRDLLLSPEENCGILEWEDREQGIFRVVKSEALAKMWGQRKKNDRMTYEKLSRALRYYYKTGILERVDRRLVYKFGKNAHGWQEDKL
Outline: as §1

[8] = molecular target: T7, ETV3 (Homo sapiens, UniProt P41162-2 1-143)
T7 sequence: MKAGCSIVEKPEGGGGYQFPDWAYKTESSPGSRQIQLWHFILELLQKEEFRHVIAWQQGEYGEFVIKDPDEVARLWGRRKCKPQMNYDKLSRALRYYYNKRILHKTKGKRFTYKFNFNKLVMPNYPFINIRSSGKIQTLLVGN
Outline: as §1

[9] = molecular target: ETV6 (Homo sapiens, UniProt P41212 1-452)
Chain of ETV6 (P41212 whole entry): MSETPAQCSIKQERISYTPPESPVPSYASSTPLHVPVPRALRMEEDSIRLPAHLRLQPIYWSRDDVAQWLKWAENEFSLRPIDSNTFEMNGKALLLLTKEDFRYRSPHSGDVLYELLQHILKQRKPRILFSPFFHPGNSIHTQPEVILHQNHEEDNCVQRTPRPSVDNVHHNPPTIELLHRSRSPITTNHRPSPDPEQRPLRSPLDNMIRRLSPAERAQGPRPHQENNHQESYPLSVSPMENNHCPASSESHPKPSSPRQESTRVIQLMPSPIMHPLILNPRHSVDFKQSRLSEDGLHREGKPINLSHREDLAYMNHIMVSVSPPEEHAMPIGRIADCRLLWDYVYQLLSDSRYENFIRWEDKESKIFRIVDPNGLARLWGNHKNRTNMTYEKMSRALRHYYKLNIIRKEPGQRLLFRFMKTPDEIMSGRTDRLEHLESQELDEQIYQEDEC
Outline: as §1

Sequence: GCACTA
- binding signal [1]: 1.15 fold enrichment (6-mer frequency, TF over GST control)
- binding signal [2]: 1.19 fold enrichment (6-mer frequency, TF over GST control)
- binding signal [3]: 1.23 fold enrichment (6-mer frequency, TF over GST control)
- binding signal [4]: 1.21 fold enrichment (6-mer frequency, TF over GST control)
- binding signal [5]: 1.16 fold enrichment (6-mer frequency, TF over GST control)
- binding signal [6]: 1.2 fold enrichment (6-mer frequency, TF over GST control)
- binding signal [7]: 1.1 fold enrichment (6-mer frequency, TF over GST control)
- binding signal [8]: 1.22 fold enrichment (6-mer frequency, TF over GST control)
- binding signal [9]: 1.09 fold enrichment (6-mer frequency, TF over GST control)
